Twelve molecules from PubChem BioAssay (NCI) can be followed below.

The nature of assay [1]: NCI Yeast Anticancer Drug Screen. Data for the rad50 strain (AID 155).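 Further: 0% = growth of vehicle-only cultures of the same strain.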 The conditions noted are these: S. cerevisiae rad50 strain growth inhibition, hits give high values. An outline of the steps:
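Compounds were tested on a yeast strain with an engineered DNA damage repair alteration; the reported value is growth inhibition normalised to vehicle treatment.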

The nature of assay [2]: NCI Yeast Anticancer Drug Screen. Data for the mec2-1 strain (AID 157). The conditions noted are these: S. cerevisiae mec2-1 strain, hits give high values. An outline of the steps:
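Mutant yeast (mec2-1) grown with compound; growth inhibition relative to vehicle control reported.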

Assay [3] can be described thus: NCI Yeast Anticancer Drug Screen. Data for the sgs1 mgt1 strain (AID 161).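 Further: 0% = growth of cultures given vehicle only.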 The conditions noted are these: S. cerevisiae sgs1 mgt1 strain, hits give high values. An outline of the steps: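 Growth of a repair-deficient yeast mutant was monitored after compound treatment and expressed as inhibition relative to vehicle-treated cultures.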
The nature of assay [4]: NCI Yeast Anticancer Drug Screen. Data for the cln2 rad14 strain (AID 165).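 Further: 0% = growth equal to vehicle treated cultures.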 The conditions noted are these: S. cerevisiae cln2 rad14 strain, hits give high values. An outline of the steps: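 Readout is yeast growth inhibition versus vehicle-treated controls, using a strain with cln2 and rad14 alterations exposed to compound.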
The nature of assay [5]: NCI Yeast Anticancer Drug Screen. Data for the bub3 strain (AID 167). The conditions noted are these: S. cerevisiae bub3 mutant strain, hits give high values. In short, it runs like this: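 Growth of a checkpoint-deficient yeast mutant is measured after compound exposure. Values represent inhibition relative to vehicle.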
The nature of assay [6]: NCI Yeast Anticancer Drug Screen. Data for the mlh1 rad18 strain (AID 175). The conditions noted are these: S. cerevisiae mlh1 rad18 strain growth inhibition, hits give high values. In short, it runs like this:
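Genetically defined yeast (DNA repair-deficient) exposed to compounds; growth inhibition determined relative to vehicle.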

Where [7] appears, read: at 5.0 µM (retest, dose inferred, filed as 0.5).
Where [8] appears, read: at 50.0 µM (retest, dose inferred, filed as 5.0).

Each structure is given as a SMILES string. Compounds without any hit were thinned out: in the full panel of roughly 79,000, 15% have a hit. Unmarked numbers belong to inactive results. Calls of active or inactive are those of the source. No stated cut-off is given here; in the data, active means growth inhibition above about 70%; inactive means the rest.

With `Nc1c(N)c(Cl)c(Cl)c(Cl)c1Cl`, the growth inhibition in assay [1] (setting [7]) is 38%; in assay [1] (setting [8]), 84% (active); in assay [1] (at 50.0 µM), 87% (active); in assay [2] (setting [7]) it was 58%; in assay [2] (setting [8]), 91% (active); in assay [2] (at 50.0 µM), 91.6% (active). The growth inhibition in assay [3] (setting [7]) was 20%; in assay [3] (setting [8]), 96% (active); in assay [4] (setting [7]), 43%; in assay [4] (setting [8]) it was 97% (active); in assay [5] (setting [7]), 32%; in assay [5] (setting [8]) it was 98% (active). Besides, the growth inhibition was 33% in assay [6] (setting [7]), 83% (active) in assay [6] (setting [8]) and 87.3% (active) in assay [6] (at 50.0 µM).
Turning to `O=C(c1ccccc1)N(CCCl)C(=O)N(CCCl)C(=O)c1ccccc1`, the growth inhibition is 47% in assay [1] (setting [7]); 56% in assay [1] (setting [8]); 78% (active) in assay [1] (at 50.0 µM); 68% in assay [2] (setting [7]); 52% in assay [2] (setting [8]); 48.9% in assay [2] (at 50.0 µM). Also, the growth inhibition is -7% in assay [3] (setting [7]); 68% in assay [3] (setting [8]); 45% in assay [4] (setting [7]); 56% in assay [4] (setting [8]); 23% in assay [5] (setting [7]); 64% in assay [5] (setting [8]). Besides, the growth inhibition in assay [6] (setting [7]) is 31%; in assay [6] (setting [8]) it was 36%; in assay [6] (at 50.0 µM), 68%.
Take `O=C(/C=C/C(Cl)(Cl)Cl)Nc1ccc(Cl)cc1`: the growth inhibition was -6% in assay [1] (setting [7]); 16% in assay [1] (setting [8]); 71.8% (active) in assay [1] (at 50.0 µM); -4% in assay [3] (setting [7]); 43% in assay [3] (setting [8]); 81% (active) in assay [3] (at 50.0 µM). Moreover, the growth inhibition in assay [4] (setting [7]) was 25%; in assay [4] (setting [8]), 8%; in assay [4] (at 50.0 µM) it was 77.5% (active); in assay [5] (setting [7]) it was 9%; in assay [5] (setting [8]) it was 3%; in assay [5] (at 50.0 µM), 75.9% (active). For the same molecule, the growth inhibition in assay [6] (setting [7]) was 18%; in assay [6] (setting [8]), 64%; in assay [6] (at 50.0 µM), 85% (active).
Regarding `CC(/C=N/NC(N)=S)Cc1ccc(C(C)C)cc1` (configuration not stated), the growth inhibition in assay [1] (setting [7]) was 28%; in assay [1] (setting [8]) it was 82% (active); in assay [1] (at 50.0 µM), 91.3% (active); in assay [3] (setting [7]) it was 98% (active); in assay [3] (setting [8]), 97% (active); in assay [4] (setting [7]), 98% (active). Moreover, the growth inhibition in assay [4] (setting [8]) was 98% (active); in assay [5] (setting [7]), 99% (active); in assay [5] (setting [8]) it was 97% (active); in assay [6] (setting [7]), 32%; in assay [6] (setting [8]) it was 74% (active); in assay [6] (at 50.0 µM), 91.1% (active).
`[Cl-].[Rh+3].c1ccc(-c2ccnc3c2ccc2c(-c4ccccc4)ccnc23)cc1.c1ccc(-c2ccnc3c2ccc2c(-c4ccccc4)ccnc23)cc1.c1ccc(-c2ccnc3c2ccc2c(-c4ccccc4)ccnc23)cc1`: the growth inhibition was -27% in assay [1] (setting [7]); 65% in assay [1] (setting [8]); 97.1% (active) in assay [1] (at 50.0 µM); -10% in assay [3] (setting [7]); 87% (active) in assay [3] (setting [8]); 94.5% (active) in assay [3] (at 50.0 µM). Moreover, the growth inhibition in assay [4] (setting [7]) was -4%; in assay [4] (setting [8]) it was 43%; in assay [4] (at 50.0 µM) it was 85.7% (active); in assay [5] (setting [7]), -7%; in assay [5] (setting [8]) it was 38%; in assay [5] (at 50.0 µM) it was 90.8% (active). Moreover, the growth inhibition in assay [6] (setting [7]) is -12%; in assay [6] (setting [8]), 88% (active); in assay [6] (at 50.0 µM) it was 95.9% (active).
As for `CCC(C)(CC)c1ccc(O)cc1`, the growth inhibition is 14% in assay [1] (setting [7]); 78% (active) in assay [1] (setting [8]); -1% in assay [2] (setting [7]); 45% in assay [2] (setting [8]); -3% in assay [3] (setting [7]); 77% (active) in assay [3] (setting [8]). For the same molecule, the growth inhibition in assay [4] (setting [7]) is -2%; in assay [4] (setting [8]), 23%; in assay [5] (setting [7]), 0%; in assay [5] (setting [8]), 44%; in assay [6] (setting [7]) it was 33%; in assay [6] (setting [8]), 76% (active).
`CCCCCCCCCCCCCCCC[N+]1(C)CCCC1c1cccnc1` (configuration not stated): the growth inhibition in assay [1] (setting [7]) is 93% (active); in assay [1] (setting [8]) it was 99% (active); in assay [1] (at 50.0 µM), 14.3%; in assay [2] (setting [7]), 90% (active); in assay [2] (setting [8]), 99% (active); in assay [2] (at 50.0 µM), 55.5%. Besides, the growth inhibition in assay [4] (setting [7]) was 70% (active); in assay [4] (setting [8]) it was 99% (active); in assay [4] (at 50.0 µM), 1.5%; in assay [5] (setting [7]) it was 96% (active); in assay [5] (setting [8]), 99% (active); in assay [5] (at 50.0 µM), 99% (active). Besides, the growth inhibition was 89% (active) in assay [6] (setting [7]), 99% (active) in assay [6] (setting [8]) and 68.8% in assay [6] (at 50.0 µM).
Take `CC1(C)CCC[C@]2(C)[C@@H](C=O)C(C=O)=CC[C@@H]12`: the growth inhibition in assay [1] (setting [7]) was 25%; in assay [1] (setting [8]), 90% (active); in assay [1] (at 50.0 µM) it was 91.3% (active); in assay [3] (setting [7]), 22%; in assay [3] (setting [8]), 84% (active); in assay [3] (at 50.0 µM), 88.4% (active). Besides, the growth inhibition in assay [4] (setting [7]) is 23%; in assay [4] (setting [8]) it was 81% (active); in assay [4] (at 50.0 µM) it was 90.2% (active); in assay [5] (setting [7]) it was 19%; in assay [5] (setting [8]), 88% (active); in assay [5] (at 50.0 µM), 90.3% (active). Also, the growth inhibition in assay [6] (setting [7]) was 21%; in assay [6] (setting [8]), 91% (active); in assay [6] (at 50.0 µM) it was 86.9% (active).
In the case of `Nc1ncnc2c(C3OC(CO)C(O)C3O)c[nH]c12` (configuration not stated), the growth inhibition is 26% in assay [1] (setting [7]); 92% (active) in assay [1] (setting [8]); 14% in assay [2] (setting [7]); 92% (active) in assay [2] (setting [8]); 35% in assay [3] (setting [7]); 96% (active) in assay [3] (setting [8]). Besides, the growth inhibition was 89% (active) in assay [3] (at 50.0 µM); 28% in assay [4] (setting [7]); 82% (active) in assay [4] (setting [8]); 88.2% (active) in assay [4] (at 50.0 µM); 45% in assay [5] (setting [7]); 94% (active) in assay [5] (setting [8]). Also, the figures for the growth inhibition in assay [5] (at 50.0 µM), in assay [6] (setting [7]) and in assay [6] (setting [8]) were 71.1% (active), 36% and 94% (active), respectively.
Consider `CCCCCCCCCCCCCCCC[N+](C)(C)C`, for which the growth inhibition in assay [1] (setting [7]) was 53%; in assay [1] (setting [8]), 94% (active); in assay [1] (at 50.0 µM) it was 91.3% (active); in assay [2] (setting [7]), 45%; in assay [2] (setting [8]), 87% (active); in assay [2] (at 50.0 µM), 93.1% (active). In addition, the growth inhibition in assay [3] (setting [7]) is 93% (active); in assay [3] (setting [8]), 97% (active); in assay [5] (setting [7]), 97% (active); in assay [5] (setting [8]), 96% (active); in assay [6] (setting [7]), 30%; in assay [6] (setting [8]), 84% (active). Further, in assay [6] (at 50.0 µM), the growth inhibition is 91.7% (active).
Regarding `COc1cc(NC(=O)C2=C(C)NC(C)=C(C(=O)Nc3cc(OC)c(Cl)cc3OC)C2c2cccc([N+](=O)[O-])c2)c(OC)cc1Cl`, the growth inhibition is -24% in assay [1] (setting [7]); 96% (active) in assay [1] (setting [8]); 96.7% (active) in assay [1] (at 50.0 µM); 6% in assay [3] (setting [7]); 95% (active) in assay [3] (setting [8]); 96.9% (active) in assay [3] (at 50.0 µM). The growth inhibition in assay [4] (setting [7]) is -31%; in assay [4] (setting [8]), 96% (active); in assay [4] (at 50.0 µM), 95.8% (active); in assay [5] (setting [7]) it was 27%; in assay [5] (setting [8]) it was 97% (active); in assay [5] (at 50.0 µM), 95.5% (active). For the same molecule, the growth inhibition was -14% in assay [6] (setting [7]), 96% (active) in assay [6] (setting [8]) and 96.9% (active) in assay [6] (at 50.0 µM).
For the molecule `CN1CCc2cc3c(c4c2C1C(O)c1ccccc1-4)OCO3` (configuration not stated), the growth inhibition is 17% in assay [1] (setting [7]); 32% in assay [1] (setting [8]); 31.4% in assay [1] (at 50.0 µM); 9% in assay [3] (setting [7]); 7% in assay [3] (setting [8]); 26.6% in assay [3] (at 50.0 µM). Besides, the growth inhibition in assay [4] (setting [7]) was 7%; in assay [4] (setting [8]), 17%; in assay [4] (at 50.0 µM), 31.8%; in assay [5] (setting [7]) it was 7%; in assay [5] (setting [8]) it was 27%; in assay [5] (at 50.0 µM), 36.6%. The growth inhibition in assay [6] (setting [7]) is 13%; in assay [6] (setting [8]), 11%; in assay [6] (at 50.0 µM), 15%.
